Among all 310,000 compounds or so, about 14,000 (4.5%) showed an effect of 50% or more. Effects have a minus sign here. Shown is part of a subset that was picked to be rich in strong results.
biological target: human ether-à-go-go-related gene (hERG) potassium channel (human, UniProt Q12809); experiment: primary screen, population patch clamp on CHO cells stably expressing hERG; higher = less effect of the substance
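Further: peak tail current of the secondary pulse compared with the same well before compound.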

human ether-à-go-go-related gene (hERG) potassium channel, sequence (Q12809 whole entry, looked up): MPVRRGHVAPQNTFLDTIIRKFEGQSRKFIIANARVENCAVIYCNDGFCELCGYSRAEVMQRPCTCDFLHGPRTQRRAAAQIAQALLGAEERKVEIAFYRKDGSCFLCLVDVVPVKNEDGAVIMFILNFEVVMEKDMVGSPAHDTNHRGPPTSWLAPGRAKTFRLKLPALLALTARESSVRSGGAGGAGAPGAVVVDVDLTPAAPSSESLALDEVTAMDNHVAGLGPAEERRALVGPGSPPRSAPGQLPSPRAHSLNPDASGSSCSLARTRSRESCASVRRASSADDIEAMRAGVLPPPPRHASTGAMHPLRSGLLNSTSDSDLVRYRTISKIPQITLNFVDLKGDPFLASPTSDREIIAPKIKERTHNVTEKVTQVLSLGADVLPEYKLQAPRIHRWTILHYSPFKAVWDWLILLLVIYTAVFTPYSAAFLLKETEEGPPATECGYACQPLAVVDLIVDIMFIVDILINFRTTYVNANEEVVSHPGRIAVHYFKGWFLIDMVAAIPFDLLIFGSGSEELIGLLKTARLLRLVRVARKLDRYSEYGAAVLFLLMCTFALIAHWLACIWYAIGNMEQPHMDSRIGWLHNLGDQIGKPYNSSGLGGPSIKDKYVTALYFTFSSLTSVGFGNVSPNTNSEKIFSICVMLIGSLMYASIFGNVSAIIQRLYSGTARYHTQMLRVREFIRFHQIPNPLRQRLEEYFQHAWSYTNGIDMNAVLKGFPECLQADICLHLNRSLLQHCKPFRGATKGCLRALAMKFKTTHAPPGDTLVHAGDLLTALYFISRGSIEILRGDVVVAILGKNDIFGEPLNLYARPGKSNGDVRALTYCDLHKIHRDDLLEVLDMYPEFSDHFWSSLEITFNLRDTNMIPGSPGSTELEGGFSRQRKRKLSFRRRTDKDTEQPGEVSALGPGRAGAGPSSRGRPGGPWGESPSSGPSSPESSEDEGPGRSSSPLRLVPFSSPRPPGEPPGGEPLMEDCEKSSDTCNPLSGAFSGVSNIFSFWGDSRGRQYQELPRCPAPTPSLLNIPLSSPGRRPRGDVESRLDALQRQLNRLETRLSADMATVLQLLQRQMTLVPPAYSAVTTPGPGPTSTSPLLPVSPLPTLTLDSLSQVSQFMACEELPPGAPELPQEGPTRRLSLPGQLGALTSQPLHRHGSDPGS

| SMILES | hERG current change (%, negative = inhibition) at 10uM [%] |
| --- | --- |
| CCOC(=O)CSc1nnc(-c2ccoc2C)n1-c1ccc(C)cc1 | -19.3 |
| Cc1nc2nc[nH]n2c(=O)c1NS(C)(=O)=O | 4.48 |
| Cc1ccccc1S(=O)(=O)Cc1ccc(C(=O)N(C)C2CCCCC2)o1 | -12.5 |
| COc1ccc(/C(C)=N/NC(=O)Cc2ccc(Cl)cc2)cc1 | 14.6 |
| Cc1cc(=O)n2nc(N3CCCC(C(=O)NC4CCCCC4C)C3)sc2n1 (stereo not shown) | 9.32 |
| Cc1ccc2[nH]c(=O)c(C(c3nnnn3C3CCCC3)N(Cc3cccnc3)Cc3ccco3)cc2c1 (stereo not shown) | -5.71 |
| Cc1cnccc1CN(C)Cc1cn(C)nc1-c1ccc(Oc2ccccc2)cc1 | -27.4 |
| CCOC(=O)C1(CCOc2ccccc2)CCN(CC2CC2)CC1 | -47.4 |
| CN(C)c1ccc(C2CC(=O)NC3=C2C(=O)CC(C)(C)C3)cc1 (stereo not shown) | 1.9 |
| CC(=Nc1ccc2c(c1)CCC2)c1c(O)n(C)c(=O)n(C)c1=O | -3.93 |
| CN=C1S/C(=C\c2ccc(Cl)cc2)C(=O)N1C | 27 |
| N/C(=N\O)c1ccc(Oc2ccccc2Cl)c([N+](=O)[O-])c1 | -9.72 |
| CC(Nc1ccc(Cl)cc1)C(=O)NN (stereo not shown) | -5.86 |
| COc1cccc(NS(=O)(=O)c2ccc3[nH]cc(C(=O)NCCC(C)C)c(=O)c3c2)c1 | 13.9 |
| CCc1ccc(-c2cc(C)no2)cc1S(=O)(=O)N1CCN(c2ccccn2)CC1 | 4.29 |
| CCOc1ccc(OCC)c(NC(=O)C2CCN(S(=O)(=O)c3cccnc3)CC2)c1 | -29.9 |
| CCCCN(C(=O)c1ccc(S(=O)(=O)N2CCC(C)CC2)cc1)C1CCS(=O)(=O)C1 (stereo not shown) | -53.2 |
| Cl.c1ccc(CCN=C2CCCc3c2[nH]c2ccccc32)cc1 | -73.2 |
| O=c1c2c(-c3cccs3)csc2ncn1-c1ccccc1 | -28.3 |
| Cc1ccc(S(=O)(=O)N2CCCN(C(C)c3nc4ccccc4c(=O)[nH]3)CC2)cc1 (stereo not shown) | -25.6 |
| C/C=C(\C)C(=O)NCCN1C2=NC[C@H](Cc3ccccc3)N2C[C@@H]1Cc1ccc(OC)cc1 | -73.3 |
| CCC(CC)NC(=O)c1cc(S(=O)(=O)N2CCCCC2)ccc1N1CCOCC1 | -20.3 |

| SMILES | hERG current change (%, negative = inhibition) at 10uM [%] |
| --- | --- |
| O=C(Nc1cccc(C(=O)O)c1)/C(=C\c1ccco1)NC(=O)c1ccccc1Cl | 7.53 |
| O=C(CN1CCNC(=O)C1)NCCc1ccc(Cl)cc1Cl | 1.45 |
| Cn1c(SCC(=O)Nc2ccccc2[N+](=O)[O-])nnc1C(F)(F)F | -3.31 |
| Cc1c2cnn(CC(=O)NCCCN3CC(C)CC(C)C3)c(=O)c2c(C)n1Cc1ccc(Cl)cc1 (stereo not shown) | -52.6 |
| COc1ccc(CCN2C(=O)CC(NNc3ccc([N+](=O)[O-])cc3)C2=O)cc1OC (stereo not shown) | -52.8 |
| O=C(/C=C/c1cccc(Cl)c1)NCCN1CCOCC1 | -14.7 |
| O=C(Nc1ccc(C(=O)N2CCCCC2)cc1)c1ccccc1Br | 8.24 |
| O=C(Cc1ccc([N+](=O)[O-])cc1)OCc1ccc([N+](=O)[O-])cc1 | 19.2 |
| COc1ccc(C(CNC(=O)CCNC(=O)c2ccccc2OC)N2CCCC2)cc1 (stereo not shown) | -14.1 |
| O=C(Nc1ccc(F)cc1F)C1CCCN1S(=O)(=O)c1ccc(-c2ccc(=O)[nH]n2)s1 (stereo not shown) | -33.5 |
| C=CCN1C(=O)c2ccc(C(=O)N3CCN(S(=O)(=O)c4cccc([N+](=O)[O-])c4)CC3)cc2C1=O | -30.4 |
| Cc1ccc(S(=O)(=O)NC(CC(C)C)C(=O)NCC(C)(C)N2CCOCC2)cc1 (stereo not shown) | 11.6 |
| CCCCNC(=O)C1CCN(C/C(C)=C/c2ccccc2)CC1.O=C(O)C(=O)O | -63 |
| CCc1ccc(S(=O)(=O)Nc2c(C)n(C)n(-c3ccccc3)c2=O)cc1 | -2.47 |
| COc1ccc(NS(=O)(=O)c2cccc(C(=O)NCC3(N4CCCCC4)CCCCC3)c2)cc1 | -55.4 |
| CCCOC(=O)c1ccc(NC(=O)c2cc(OC)c(OC)c(OC)c2Br)cc1 | 8.82 |
| COc1ccc(CCNC(=O)c2cc(S(=O)(=O)N(C)C)ccc2N2CCCC2)cc1 | 4.26 |
| NC(=O)COC(=O)c1ccccc1SCC(=O)NC1CCCCCCC1 | 12 |
| CN(Cc1ccccn1)C(=O)CC1C(=O)NCCN1Cc1ccc(F)cc1Cl (stereo not shown) | 16.4 |
| CCOc1ccc(N(C(=O)/C=C/C(=O)Nc2cc(C)on2)C(C(=O)NC2CCCC2)c2ccccc2C)cc1 (stereo not shown) | -6.96 |
| CC(C)c1ccc(C(=O)NCCCN2CCOCC2)cc1 | -5.2 |

From PMC4336329 (PLoS ONE, 2015)
